Assay results published in paper PMC5913336, “True equilibrium measurement of transcription factor-DNA binding affinities using automated polarization microscopy”.

Target: T1, Slp1-FL (Drosophila melanogaster, UniProt P32030)
T1 sequence: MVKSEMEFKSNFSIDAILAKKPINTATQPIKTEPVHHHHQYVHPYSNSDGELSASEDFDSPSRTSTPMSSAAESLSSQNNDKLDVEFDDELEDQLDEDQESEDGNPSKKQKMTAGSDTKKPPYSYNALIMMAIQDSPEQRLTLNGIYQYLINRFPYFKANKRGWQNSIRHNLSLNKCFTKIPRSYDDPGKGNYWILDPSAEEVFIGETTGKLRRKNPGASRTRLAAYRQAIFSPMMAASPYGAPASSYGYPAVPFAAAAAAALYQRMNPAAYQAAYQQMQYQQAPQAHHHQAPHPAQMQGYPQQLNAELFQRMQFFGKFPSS
Test: FP; 33 mM phosphate pH 7.0, 90 mM NaCl, 0.01% Tween 20, 0.1 mM DTT, 0.5% agarose; room temperature
Conditions: tags: N-GST (pGEX-6P-1, kept); dsDNA, one strand shown

In order of falling binding signal:
1. ACGCGTTTACACTTA  14.2 Kd / Kd of best base at the position
2. ACGTGTTTATACTTA  2.63 Kd / Kd of best base at the position
3. ACGTGTTTACATTTA  1.28 Kd / Kd of best base at the position
